High-throughput results: PubChem, National Center for Advancing Translational Sciences (NCATS)
Most compounds without a hit are left out; they make up all but 15% or so of the library.
DT40 TDP1 no CPT – qHTS for Inhibitors of human tyrosyl-DNA phosphodiesterase 1 (TDP1): qHTS in cells in absence of CPT; DT40 Tdp1-/- hTDP1 cells, no CPT, ATP luminescence, 48 h; Potency, µM (doses to about 46.2 µM), for the others: at the top dose activity change, negative = growth inhibition, hits mostly inhibitors; 420,000 compounds, 15% hits; further: nearly all actives have a fitted effect of over 55% in size
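DT40 Tdp1-/-;hTDP1 cells, no CPT (DMSO vehicle only), 400 cells/well; compounds pin-transferred; ≥48 hr, 37 °C; CellTiter-Glo 30 min RT dark, luminescence read.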
RORgamma inh – blocks mouse ROR gamma transcriptional activity; P51450; Potency, µM (titrated, usually from 53.6 µM), for inactives: top-dose activity change, negative = inhibition, usual class: inhibitors; Drosophila S2 Gal4-RORgamma UAS-luciferase reporter, 20 h; 310,000 compounds, 5.4% hits; further: nearly all actives have a fitted effect of over 60% in size
Target sequence (P51450 whole entry, looked up, the tested form may be a part): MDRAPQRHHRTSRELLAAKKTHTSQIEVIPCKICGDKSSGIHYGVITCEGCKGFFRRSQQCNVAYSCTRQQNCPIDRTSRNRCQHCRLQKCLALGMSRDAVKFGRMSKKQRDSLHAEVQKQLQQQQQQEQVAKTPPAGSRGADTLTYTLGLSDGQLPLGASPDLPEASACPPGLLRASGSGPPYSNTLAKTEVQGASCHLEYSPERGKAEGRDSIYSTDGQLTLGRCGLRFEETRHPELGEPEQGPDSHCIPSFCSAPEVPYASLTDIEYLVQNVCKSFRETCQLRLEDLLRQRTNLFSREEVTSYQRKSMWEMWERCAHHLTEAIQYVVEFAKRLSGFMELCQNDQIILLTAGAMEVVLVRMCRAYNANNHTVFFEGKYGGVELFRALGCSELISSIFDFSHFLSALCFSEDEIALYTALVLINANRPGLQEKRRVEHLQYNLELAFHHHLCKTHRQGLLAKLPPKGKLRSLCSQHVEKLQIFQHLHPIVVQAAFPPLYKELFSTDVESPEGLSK
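Drosophila S2 cells stably expressing Gal4-DBD/mouse RORγ fusion under metallothionein promoter plus UAS-luciferase; compound 1 h, then 700 uM CuSO4 induction for 20 h at ambient temperature; inhibition read as reduced luminescence.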
TDP1 cell CPT – DT40-hTDP1 cell growth loss with CPT; chicken DT40 Tdp1-/-;hTDP1 cells + 20 nM CPT, ATP luminescence, 48 h; Potency, µM (titrated, usually from 46.2 µM), for the others: at the top dose activity change, negative = growth inhibition, hits mostly inhibitors; 420,000 compounds, 12% hits; AID 686979; further: nearly all actives have a fitted effect of over 55% in size
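Chicken DT40 Tdp1-/- cells stably complemented with human TDP1 were seeded at 400 cells/well in medium containing 20 nM camptothecin, exposed to pin-transferred compounds, and grown at 37 °C for at least 48 hr. Viability was read as ATP luminescence.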
VP16 counter – inhibits Gal4-VP16 luciferase reporter, ROR gamma counter-screen; AID 2546; Potency, µM (doses to about 53.6 µM), for the others: at the top dose activity, negative = inhibition, actives largely listed as inhibitors; Drosophila S2 Gal4-VP16 UAS-luciferase, luminescence, 20 h; 310,000 compounds, 3.5% hits;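 further: Gal4-VP16 expression switched on by copper sulfate through the metallothionein promoter; nearly all actives have a fitted effect of over 50% in size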
12-LOX inh – blocks human arachidonate 12S-lipoxygenase; P18054; purified 12hLO, xylenol orange hydroperoxide absorbance; Potency, µM (doses to about 108 µM), for the others: top-dose activity change, negative = inhibition, most hits filed as inhibitors; 580,000 compounds, 1.1% hits
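Purified human 12hLO at 150 nM in 25 mM Hepes, 0.01% Triton X-100, pH 7.0, preincubated 15 min at room temperature with compound. Reaction started with 40 uM arachidonic acid, 30 min at room temperature. Hydroperoxide measured by Fe-xylenol orange, 573/405 nm absorbance ratio.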
ELG1 DNA repair – blocks ELG1-dependent DNA repair in HEK293T cells | 330,000 compounds, 2.3% hits | Potency, µM (titrated, usually from 46.1 µM), for the others: top-dose activity change, negative = inhibition, most hits filed as inhibitors | AID 504467 | HEK293T ELG1-luciferase reporter, luminescence, 16 h; DNA damage induced by 5-fluorouridine; further: nearly all actives have a fitted effect of over 55% in size
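Luminescence from the luciferase reporter, measured 30 min after ONE-Glo reagent at room temperature, was the read-out. Beforehand, 2,000 cells per well were exposed for 16 hr at 37 °C to 5-fluorouridine together with compound or vehicle.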
The depositor's hits bear a star; ? = inconclusive; nt = no result shown; [ ] = another dose, or the depositor's remark. The call rests on the fitted dose curve; in most records, active means well fitted curve in the direction sought with a large enough effect; inconclusive means small, poorly fitted or top-dose-only effect, or another doubt; inactive means no such curve, though single readings can be large; an effect the other way counts as inactive or inconclusive. On the % scale 0 is the no-effect control and ±100 the full control effect; potency means the concentration at half of the fitted maximal effect.

SMILES | DT40 TDP1 no CPT | RORgamma inh | TDP1 cell CPT | VP16 counter | 12-LOX inh | ELG1 DNA repair
COC(=O)[C@H](Cc1ccccc1)N(C)S(=O)(=O)c1cccc(S(=O)(=O)N(C)[C@@H](Cc2ccccc2)C(=O)OC)c1 | ? | -25.1% | 14.6µM* | 0.3% | 16.3% | ?
Cc1cc(C)c2nccc(/C=C/c3ccc(N(C)C)cc3)c2c1 | 10µM* | nt | 11.2µM* | nt | nt | nt
COC(=O)C1=C(C)N(Cc2ccccc2)C(=S)N[C@H]1c1cccc(C(F)(F)F)c1 | ? | 3.55µM* | ? | 10µM* | ? | 6.0%
CCCCN(C)C(=O)c1cn(-c2cccc(OC)c2)c(=O)c2ccccc12 | 6.1% | 23.8% | -1.8% | 0.3% | 21.4% | 13.5%
CCC(CC)NC(=O)Cc1c(C)[nH]c2ccc(F)cc12 | nt | nt | nt | nt | 4.3% | nt
Cc1ccc(NC(=O)c2sc3nc(-c4cc5ccccc5oc4=O)[nH]c(=O)c3c2C)c(C)c1 | -27.7% | nt | -12.1% | nt | 6.8% | nt
Cc1ccc2nc(CO[C@H]3CN(Cc4ccc5c(c4)OCO5)C[C@H]3F)[nH]c2c1 | nt | nt | nt | nt | 16.0%[176 µM] | nt
COc1cc2nc(N3CCCN(C)CC3)nc(NC3CCNCC3)c2cc1OC | 12.6µM* | nt | 11.2µM* | nt | nt | nt
CC(=O)c1ccc(OCC(=O)N2CCCC2c2ccc3c(c2)OCCCO3)cc1 (configuration not stated) | -15.5% | nt | 4.2% | nt | 0.1% | -6.1%
O=C(NCCCN1CCOCC1)c1csc(Nc2ccccc2Cl)n1 | nt | nt | nt | nt | 8.5% | nt
Cc1ncsc1CN1CCc2nn(CC3CC3)c(=O)n2CC1 | nt | nt | nt | nt | 8.0% | nt
CCc1ncc2c(N3CC4CCC(C3)N4CC(F)(F)F)nc3ccccc3n12 | nt | nt | nt | nt | 2.2%[6.33 µM] | nt
Cc1c(-c2ccccc2)nc2ccccc2c1C(=O)NC(C)C | nt | nt | nt | nt | 3.8% | nt
O=C(c1cccc(F)c1)N1CCC2(CC1)CCN(c1cccc(-c3ccccc3)c1)CC2 | 16.4µM* | 17.8% | ? | -1.5% | ? | nt
O=C(CCc1ccccc1)Nc1ccc(Cl)cn1 | 3.26µM* | 10.4% | 5.8µM* | 3.1% | 0.0% | ?
CN(C)[C@H]1CCN(Cc2cccc(C(=O)O)c2)C[C@H]1CCC(=O)O | nt | nt | nt | nt | 10.3% | nt
O=C(Cn1cncn1)N/N=C/c1ccc(Cl)cc1 | -4.3% | -25.1% | 4.8% | -6.2% | -1.4% | 28.0%
Cc1noc(/C=C/c2ccccc2F)c1S(=O)(=O)N1CCC(C(=O)N2CCN(C)CC2)CC1 | ? | -23.9% | ? | -9.1% | -0.8% | -11.2%
CC(=O)Nc1ccc(NC2=Nc3ccccc3N3C2=Nc2c(c(C)nn2-c2ccccc2)C3c2ccccc2)cc1 (configuration not stated) | 2.31µM* | 0.0891µM* | 2.59µM* | 0.891µM* | 13.2% | 2.82µM*
NC(=O)c1cc(-c2csc(NCCc3ccccc3)n2)ccc1O | ? | 3.8% | ? | 4.7% | 31.6µM* | 1.5%
Cc1ccccc1C1C(C#N)=C2N=C(N)c3c(sc4c3CCCCC4)N2C2=C1C(=O)CCC2 (configuration not stated) | ? | 14.1µM* | ? | ? | nt | ?
CC(C)CNCc1cccc(C(N)=O)c1 | nt | nt | nt | nt | -1.6% | nt
N#Cc1c(C#N)c(SSc2c(C#N)c(C#N)c(N)n2-c2ccccc2)n(-c2ccccc2)c1N | 4.61µM* | nt | 4.61µM* | nt | 0.355µM* | nt
Cc1c(/C=N/NC(=O)COc2ccccc2[N+](=O)[O-])c2ccccc2n1C | ? | 7.5% | ? | -6.5% | -2.1% | ?
COc1cccc2cc(-c3cc(=O)oc4ccc(OC(C)=O)cc34)oc12 | nt | nt | nt | nt | 8.6% | nt
Cc1cc(N2CCN(C(C(=O)NC3CCCC3)C(C)(C)C)CC2)c2ccccc2n1 (configuration not stated) | 11.6µM* | nt | ? | nt | -27.1% | nt
